Records with an inconclusive call do not appear. Active and inactive are the calls of the source. Unless noted, calls come from the whole dose curve; as a rule, active = well fitted curve in the direction sought with a large enough effect in the repeat runs; inconclusive = weak or mixed curves; inactive = no such curve, though single readings can be large; an effect the other way counts as inactive or inconclusive.
Key:
[1] = qHTS assay to identify small molecule antagonists of the estrogen related receptor (ERR) signaling pathway from Tox21 library - cell viability counter screen (AID 1224834); note: nearly all actives have a fitted effect of over 30% in size; note: potency is the fitted concentration of half-maximal effect
In short: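 In this quantitative HTS format, ERR cells receive compounds in DMSO and are incubated for 17.5 h at 37 C. Live-cell protease activity is then detected with CellTiter-Fluor.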

[2] = biological target: Luciferin 4-monooxygenase (Photinus pyralis) (UniProt P08659); experiment: qHTS assay to identify small molecule inhibitors of firefly luciferase (AID 1224835); note: nearly all actives have a fitted effect of over 25% in size
Luciferin 4-monooxygenase (Photinus pyralis), sequence (P08659 whole entry, looked up): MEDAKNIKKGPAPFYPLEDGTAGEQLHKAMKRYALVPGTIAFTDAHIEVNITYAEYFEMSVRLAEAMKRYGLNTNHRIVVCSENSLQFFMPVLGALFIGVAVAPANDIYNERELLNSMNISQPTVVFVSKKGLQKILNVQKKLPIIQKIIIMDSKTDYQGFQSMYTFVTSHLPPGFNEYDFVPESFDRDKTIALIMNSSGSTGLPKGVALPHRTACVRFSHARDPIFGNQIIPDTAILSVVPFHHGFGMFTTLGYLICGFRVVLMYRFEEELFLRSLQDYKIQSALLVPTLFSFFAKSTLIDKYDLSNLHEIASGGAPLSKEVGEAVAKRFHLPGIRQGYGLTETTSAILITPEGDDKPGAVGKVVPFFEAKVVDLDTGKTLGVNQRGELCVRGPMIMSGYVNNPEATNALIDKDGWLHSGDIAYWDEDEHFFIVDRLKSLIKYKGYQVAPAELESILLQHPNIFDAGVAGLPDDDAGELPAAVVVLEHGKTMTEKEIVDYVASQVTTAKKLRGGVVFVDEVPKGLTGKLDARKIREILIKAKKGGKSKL
In short: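 Inhibition of purified Photinus luciferase is measured by luminescence. Substrate levels (D-luciferin, ATP) sit at their KM values. Each compound is tested in a concentration series.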

[3] = qHTS assay to identify small molecule agonists of the constitutive androstane receptor (CAR) signaling pathway - cell viability counter screen (AID 1224836); note: nearly all actives have a fitted effect of over 45% in size; note: potency is the fitted concentration of half-maximal effect
In short: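 Compound titrations (15 concentrations) went onto HepG2-CYP2B6-hCAR cells 4 h after seeding, alongside PK11195 at a final 0.75 uM; a 23 h, 37 C/5% CO2 incubation preceded CellTiter-Fluor viability measurement.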

[4] = qHTS assay to identify small molecule antagonists of the constitutive androstane receptor (CAR) signaling pathway - cell viability counter screen (AID 1224837); note: nearly all actives have a fitted effect of over 45% in size; note: potency is the fitted concentration of half-maximal effect
In short: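 In quantitative HTS format, compounds at 15 concentrations were applied to HepG2 cells double-transfected with hCAR and CYP2B6-2.2kb under 50 nM CITCO stimulation; live-cell protease activity was read after 23 hr via CellTiter-Fluor.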

[5] = qHTS assay to identify small molecule antagonists of the estrogen related receptor signaling pathway with the pleiotropic PPARgamma coactivator (PGC) from Tox21 10K library - cell viability counter screen (AID 1224840; active = well fitted cell-killing curve with a large enough effect in the repeat runs, not every such curve was filed as active; note: nearly all actives have a fitted effect of over 40% in size; note: potency is the fitted concentration of half-maximal effect)
In short: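 Viability counter screen, PGC/ERR cells: 17.5 h compound exposure at 37 C, CellTiter-Fluor fluorescence endpoint.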

[6] = qHTS assay to identify small molecule antagonists of the estrogen related receptor signaling pathway with the pleiotropic PPARgamma coactivator (PGC) from Tox21 10K library (AID 1224841; call rule not given here; note: actives are mostly falling curves and most rising ones were filed inactive; nearly all actives have a fitted effect of over 50% in size)
In short: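 In the PGC/ERR line, DMSO solutions of test chemicals are pin-delivered to 2,000 cells/well six hours after dispensing. Following eighteen hours' incubation, One-Glo reagent is added and luminescence recorded.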

[7] = qHTS assay to identify small molecule agonists of the estrogen related receptor signaling pathway with the pleiotropic PPARgamma coactivator (PGC) from Tox21 10K library (AID 1224842); note: nearly all actives have a fitted effect of over 15% in size
In short: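 Luminescence from One-Glo (30 min, room temperature) measured after PGC/ERR cells had 18 h at 37 C with pinned compound (23 nL in DMSO). Cells had been seeded at 2,000 per well and pre-incubated 6 h.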

[8] = biological target: Thyrotropin receptor (Homo sapiens) (UniProt P16473); experiment: qHTS assay to identify small molecule agonists of the thyroid stimulating hormone receptor (TSHR) signaling pathway (AID 1224843; calls by dose curve; note: nearly all actives have a fitted effect of over 45% in size)
Thyrotropin receptor (Homo sapiens), sequence (P16473 whole entry, looked up): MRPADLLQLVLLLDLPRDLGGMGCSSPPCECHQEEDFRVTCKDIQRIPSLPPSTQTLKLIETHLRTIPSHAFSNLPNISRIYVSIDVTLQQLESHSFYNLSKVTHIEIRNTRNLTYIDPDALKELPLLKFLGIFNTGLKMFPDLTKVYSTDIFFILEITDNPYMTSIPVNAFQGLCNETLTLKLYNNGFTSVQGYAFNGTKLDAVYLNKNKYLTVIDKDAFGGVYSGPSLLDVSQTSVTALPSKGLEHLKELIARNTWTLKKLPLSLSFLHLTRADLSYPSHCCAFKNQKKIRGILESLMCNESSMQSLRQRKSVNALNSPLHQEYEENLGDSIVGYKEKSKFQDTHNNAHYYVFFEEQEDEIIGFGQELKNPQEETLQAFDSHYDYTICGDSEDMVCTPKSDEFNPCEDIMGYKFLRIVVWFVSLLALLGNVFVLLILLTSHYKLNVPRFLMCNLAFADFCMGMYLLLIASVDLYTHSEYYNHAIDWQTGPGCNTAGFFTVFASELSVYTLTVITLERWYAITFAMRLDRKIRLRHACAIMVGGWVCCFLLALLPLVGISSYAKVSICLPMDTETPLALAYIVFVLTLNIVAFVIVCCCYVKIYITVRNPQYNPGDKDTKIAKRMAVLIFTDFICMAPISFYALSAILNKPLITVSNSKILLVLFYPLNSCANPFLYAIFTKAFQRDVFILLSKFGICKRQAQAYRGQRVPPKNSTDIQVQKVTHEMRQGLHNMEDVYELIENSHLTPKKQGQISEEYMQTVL
In short: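 A cell-based cAMP HTRF format was run in TSHR-transfected HEK293 cells, 800 per well. Treatment: 30 min, room temperature. Detection: 1 h with labelled cAMP and anti-cAMP cryptate. Concentration-response over 15 points, three replicates.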

[9] = qHTS assay to identify small molecule agonists of the hypoxia (HIF-1) signaling pathway - cell viability counter screen (AID 1224844; calls by dose curve; note: nearly all actives have a fitted effect of over 50% in size)
In short: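 Same wells as the HIF-1 reporter screen; ME-180 cells carrying HRE-bla, 17 hr treatment at 37C; CellTiter-Glo luminescence read after 30 min at room temperature.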

[10] = qHTS assay to identify small molecule agonists of the hypoxia (HIF-1) signaling pathway (AID 1224846; active = well fitted activation curve with a large enough effect in the signal ratio in the repeat runs, not every such curve was filed as active; the % refers to the signal ratio)
In short: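 In ME-180 cells bearing an HRE-bla construct, 17 h treatment with DMSO-dissolved compounds at 37C was followed by CCF4-AM loading to quantify reporter induction.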

[11] = qHTS assay to identify small molecule agonists of H2AX - cell viability counter screen (AID 1224847; calls by dose curve; note: nearly all actives have a fitted effect of over 30% in size; note: potency is the fitted concentration of half-maximal effect; for activity change, negative = cytotoxicity: top concentration of the series differs between compounds)
In short: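 Read-out: CellTiter-Glo luminescence, 30 min RT. Cells: wild-type CHO-K1, 1000/well, 10% FBS, plated overnight at 37C. Treatment: 15 concentrations, 3 hr, 37C, 0.76% DMSO.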

[12] = qHTS assay to identify small molecule antagonists of the estrogen related receptor (ERR) signaling pathway from Tox21 library (AID 1224848); note: nearly all actives have a fitted effect of over 50% in size
In short: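 ERR cell line, 2,000 cells/well. 6 h settle, then compound (DMSO) added; 18 h at 37 C; ONE-Glo luminescence after 30 min RT.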

[13] = qHTS assay to identify small molecule agonists of the estrogen related receptor (ERR) signaling pathway from Tox21 library (AID 1224849; calls by dose curve; note: nearly all actives have a fitted effect of over 15% in size); details: ERR reporter cell line, ONE-Glo luciferase, 18 h; at 92.4 µM (top of the series) unless noted
In short: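 Reporter cells (ERR, NTP source) treated with Tox21 10K compounds 18 h, 37 C. Readout: ONE-Glo luminescence, 30 min RT.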

[14] = qHTS RealTime-Glo MT Cell Viability Assay in HepG2 cells - 24 hour (AID 1224867); note: nearly all actives have a fitted effect of over 50% in size
In short: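 Cells + NanoLuc/prosubstrate dispensed (600 cells/well) → 5 h at 37 C/5% CO2 → compounds in DMSO transferred → 40 h incubation at 37 C, luminescence read at 0, 8, 16, 24, 32, 40 h.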

[15] = qHTS RealTime-Glo MT Cell Viability Assay in HEK293 cells - 32 hour (AID 1224868)
In short: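 Tox21 10K qHTS, HEK293, 600 cells/well, RealTime-Glo reagent co-dispensed with cells; 5 h preincubation, compound by pintool, 37 C, luminescence at 0–40 h.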

[16] = A CellTox Green Cytotoxicity Assay to monitor cytotoxicity in HEK293 cells - 0 hour (AID 1224869); note: nearly all actives have a fitted effect of over 50% in size
In short: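 Homogeneous no-lysis format: HEK293 cell suspension mixed with CellTox Green reagent, seeded, incubated 5 h at 37 C/5% CO2, then dosed by pintool with compound in DMSO.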

[17] = qHTS RealTime-Glo MT Cell Viability Assay in HepG2 cells - 40 hour (AID 1224870); note: nearly all actives have a fitted effect of over 50% in size
In short: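 Real-time viability: cells seeded at 600 per well together with NanoLuc and cell-permeant prosubstrate, compounds added after 5 h incubation. Luminescence tracked at 0, 8, 16, 24, 32 and 40 h of exposure.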

[18] = biological target: Nuclear receptor subfamily 1 group I member 3 (Homo sapiens) (UniProt Q14994); experiment: qHTS assay to identify small molecule antagonists of the constitutive androstane receptor (CAR) signaling pathway (AID 1224838); note: nearly all actives have a fitted effect of over 40% in size
Nuclear receptor subfamily 1 group I member 3 (Homo sapiens), sequence (Q14994 whole entry, looked up): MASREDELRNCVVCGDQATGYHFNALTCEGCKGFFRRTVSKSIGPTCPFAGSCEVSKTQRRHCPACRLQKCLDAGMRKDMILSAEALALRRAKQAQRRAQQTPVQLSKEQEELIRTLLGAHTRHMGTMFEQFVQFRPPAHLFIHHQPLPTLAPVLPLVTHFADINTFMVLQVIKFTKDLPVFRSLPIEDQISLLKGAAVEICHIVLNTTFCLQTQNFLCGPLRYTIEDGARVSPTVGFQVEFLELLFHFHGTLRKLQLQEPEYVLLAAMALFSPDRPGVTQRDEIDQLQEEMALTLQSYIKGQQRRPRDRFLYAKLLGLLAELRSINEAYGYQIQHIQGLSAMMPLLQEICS
In short: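 CITCO-stimulated (50 nM final) HepG2 cells stably transfected with hCAR and CYP2B6-2.2kb luciferase were exposed to compounds at 15 concentrations for 24 h at 37 C/5% CO2. A luciferase reagent was added and luminescence recorded after 30 min.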

[19] = qHTS assay to identify small molecule agonists of H2AX (AID 1224845; active = well fitted activation curve with a large enough effect in the signal ratio in the repeat runs, not every such curve was filed as active; the % refers to the signal ratio)
In short: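 Phospho-H2AX Ser139 measured by HTRF (ex 320 nm; em 665 and 620 nm) after 24 hr antibody incubation. Compounds, 15 concentrations, 0.76% DMSO, were applied to CHO-K1 cells for 3hr at 37C before lysis.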

[20] = biological target: Nuclear receptor subfamily 1 group I member 3 (Homo sapiens) (UniProt Q14994); experiment: qHTS assay to identify small molecule agonists of the constitutive androstane receptor (CAR) signaling pathway (AID 1224839);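 note: HepG2 cells stably carrying human CAR and a CYP2B6 luciferase reporter; nearly all actives have a fitted effect of over 15% in size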
In short: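 In this screen, CAR-driven CYP2B6 promoter activity is measured by luminescence in HepG2-CYP2B6-hCAR cells after 24 h with test compounds and 0.75 uM PK11195 (final concentration).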
% is set by controls: 0 for no effect and ±100 for the full control effect.

O=[N+]([O-])c1ccc(NCCO)c(OCCO)c1
active: Potency [1] 30.7 µM | Potency [3] 43.3 µM | Potency [4] 48.6 µM | Potency [5] 48.6 µM
inactive: Potency [2] | Potency [6] | Potency [7] | Potency [8] | Potency [9] | Potency [10] | Potency [11] | Potency [12] | activity change, positive = activation [13] -14.5% | Potency [14] | Potency [15] | Potency [16] | Potency [17]

C/C=C/C(=O)CC
inactive: viability change, negative = cytotoxic [1] 3.2% [at 19 µM] | activity change, negative = inhibition [2] 3.1% [at 23.6 µM] | viability change, negative = cytotoxic [3] 4.38% [at 19 µM] | activity change, negative = cytotoxicity [4] 0.0894% [at 19 µM] | activity, negative = inhibition [18] -5.29% [at 19 µM] | viability change, negative = cytotoxic [5] 7.3% [at 19 µM] | activation [8] -10.5% [at 19 µM] | activation (H2AX phosphorylation) [19] -0.233% [at 31.6 µM] | activation [10] -0.782% [at 15.8 µM] | activity change, negative = cytotoxicity [11] 0.284% [at 31.6 µM] | activity change, negative = cytotoxicity [14] 0.602% [at 15.8 µM] | activity change, negative = cytotoxic [15] 1.19% [at 15.8 µM] | cytotoxicity [16] 1.29% [at 15.8 µM] | activity change, negative = cytotoxic [17] 1.82% [at 15.8 µM]

CCN(CC)CCOC(=O)C(c1ccccc1)C1CCCCC1 (configuration not stated)
inactive: Potency [2] | Potency [3] | Potency [4] | Potency [18] | Potency [9] | Potency [10] | Potency [16] | Potency [17]
active: Potency [1] 29.8 µM | Potency [11] 49.2 µM

CCO[Si](CCCCl)(OCC)OCC
inactive: Potency [1] | Potency [2] | Potency [3] | Potency [4] | Potency [18] | Potency [8] | Potency [9] | Potency [19] | Potency [10] | Potency [11] | Potency [14] | Potency [15] | Potency [16] | Potency [17]

COC(C)OC
inactive: Potency [1] | Potency [2] | Potency [3] | Potency [4] | Potency [5] | Potency [6] | Potency [7] | Potency [8] | Potency [9] | Potency [19] | Potency [10] | Potency [11] | Potency [12] | activity change, positive = activation [13] -2.66% | Potency [14] | Potency [15] | Potency [16] | Potency [17]

CCNc1cc(O)ccc1C
inactive: Potency [1] | Potency [2] | Potency [3] | Potency [4] | Potency [18] | Potency [6] | Potency [7] | Potency [9] | Potency [10] | Potency [11] | Potency [12] | activity change, positive = activation [13] -8.23% | Potency [14] | Potency [15] | Potency [16] | Potency [17]

CC(C)=CCC/C(C)=C/CC/C(C)=C/CO
inactive: Potency [1] | Potency [2] | Potency [3] | Potency [4] | Potency [18] | Potency [5] | Potency [8] | Potency [9] | Potency [19] | Potency [10] | Potency [14] | Potency [16] | Potency [17]

N=c1ccn2c(n1)O[C@H]1[C@H](O)[C@@H](CO)O[C@H]12
inactive: Potency [1] | Potency [2] | Potency [3] | Potency [4] | Potency [5] | Potency [6] | Potency [7] | Potency [8] | Potency [9] | Potency [10] | Potency [12] | activity change, positive = activation [13] -6.33% | Potency [14] | Potency [15] | Potency [16] | Potency [17]

c1ccc(CNCCNCc2ccccc2)cc1
inactive: Potency [1] | Potency [2] | Potency [3] | Potency [4] | Potency [18] | Potency [5] | Potency [8] | Potency [9] | Potency [10] | Potency [11] | Potency [14] | Potency [15] | Potency [16] | Potency [17]

C=CC1CC2C=CC1C2 (configuration not stated)
inactive: Potency [1] | Potency [2] | Potency [3] | Potency [4] | Potency [18] | Potency [5] | Potency [19] | Potency [10] | Potency [11] | Potency [14] | Potency [15] | Potency [16] | Potency [17]

COc1ccc(C(=O)N2CCN(CC(=O)N3CCOCC3)CC2)cc1
inactive: Potency [1] | Potency [2] | Potency [3] | Potency [4] | Potency [5] | Potency [6] | Potency [7] | Potency [8] | Potency [9] | Potency [19] | Potency [10] | Potency [11] | Potency [12] | activity change, positive = activation [13] 4.84% [at 42.5 µM] | Potency [14] | Potency [15] | Potency [16] | Potency [17]

CNC(=O)CN(CCN(CCN(CC(=O)[O-])CC(=O)NC)CC(=O)[O-])CC(=O)[O-].O.[Gd+3]
inactive: Potency [1] | Potency [2] | Potency [3] | Potency [4] | Potency [18] | Potency [5] | Potency [9] | Potency [19] | Potency [10] | Potency [11] | Potency [14] | Potency [15] | Potency [16] | Potency [17]

CC[N+]1(CC)CCC(=C(c2ccccc2)c2ccccc2)C1C (configuration not stated)
inactive: Potency [1] | Potency [2] | Potency [3] | Potency [4] | Potency [18] | Potency [20] | Potency [8] | Potency [9] | Potency [19] | Potency [10] | Potency [11] | Potency [14] | Potency [16] | Potency [17]

C[C@@H]1C[C@H]2O[C@@]3(O[C@@H]2C(C)(C)O)[C@H](O)[C@@]2(C)[C@@H]4CC[C@H]5C(C)(C)[C@@H](O[C@@H]6OC[C@@H](O)[C@H](O)[C@H]6O)CC[C@@]56C[C@@]46CC[C@]2(C)[C@@H]13
inactive: Potency [1] | Potency [2] | Potency [3] | Potency [4] | Potency [18] | Potency [5] | Potency [6] | Potency [7] | Potency [8] | Potency [9] | Potency [10] | Potency [11] | Potency [12] | activity change, positive = activation [13] -12.2% [at 42.5 µM] | Potency [14] | Potency [15] | Potency [16] | Potency [17]

O=C1CCC(=O)O1
inactive: Potency [1] | Potency [2] | Potency [3] | Potency [4] | Potency [18] | Potency [5] | Potency [6] | Potency [7] | Potency [9] | Potency [19] | Potency [10] | Potency [11] | Potency [12] | activity change, positive = activation [13] 5.7% | Potency [14] | Potency [15] | Potency [16] | Potency [17]
